In PubChem BioAssay AID624483 (NMMLSC, 2012):
In all, about 360,000 compounds went through this assay and about 11,000 (3.1%) were called active. About 2% were inconclusive and are not listed. No stated cut-off is given here; in the data, active means fluorescence intensity above about 16000; inconclusive means no clear call, values can overlap the other calls; inactive means below that. Shown is part of a subset that was picked to be rich in actives.

Assay: counter-screen for toxin protease inhibitors: compound fluorescence, primary screen, artefact control for toxin protease inhibitor project, biochemical, multiplex microsphere, HTS (AID 624483)
Settings: compound autofluorescence counterscreen, microsphere flow cytometry; active compounds read high

Row | SMILES | fluorescence intensity
1 | COc1ccc(OC)c(C(=O)c2ccc(C(=O)N3CCN(Cc4csc(C)n4)CC3)cc2)c1 | 4240 (inactive)
2 | COc1ccc(-c2cc(NC=O)c3ncc(-c4ccccc4)n3c2)cc1OC | 4190 (inactive)
3 | Nc1c(C(=O)OCC(=O)Nc2ccc(OC(F)F)cc2)[nH]c(=O)[nH]c1=O | 3380 (inactive)
4 | CCOc1ccc(CN(Cc2ccco2)S(=O)(=O)c2ccc(-n3cnnn3)c(OC)c2)cc1 | 11600 (inactive)
5 | COCCOC(=O)C1=C(C)NC(=O)NC1c1cc2c(cc1Br)OCO2 (stereo not given) | 3890 (inactive)
6 | O=c1c(-c2ccc(Cl)cc2)[n+]([O-])c2ccccc2n1OCc1nc2ccccc2[nH]1 | 4300 (inactive)
7 | O=C(c1cccc(S(=O)(=O)N2CCOCC2)c1)N1CCOCC1 | 25300 (active)
8 | COc1ccc(S(=O)(=O)NC(=O)C2(C)CCN2C(=O)COc2ccc(Cl)cc2)cc1 (stereo not given) | 3840 (inactive)
9 | CCOC(=O)C1CCN(Cc2coc3ccc(Cl)cc3c2=O)CC1 | 20400 (active)
10 | CN1OC[C@@H]2CN(C(=O)C(C)(C)C)[C@H](c3ccc(-n4ccnc4)cc3)C[C@@H]21 | 4320 (inactive)
11 | O/N=C(\C[n+]1ccccc1)c1ccc(Br)cc1 | 3050 (inactive)
12 | O=C(Cc1ccc(-n2c(=O)[nH]c3ccccc3c2=O)cc1)N1CCN(c2cccc(Cl)c2)CC1 | 22000 (active)
13 | Cc1ccccc1CSCC(=O)NC(=O)NC(C)(C)C | 11200 (inactive)
14 | CC(C)NC(=O)C(=O)NCCN1CCN(S(=O)(=O)c2ccc(Cl)cc2)CC1 | 10600 (inactive)
15 | COc1cccc(-c2nc3ccc(N4CCN(C)CC4)cc3[nH]2)c1 | 3340 (inactive)
16 | O=C(CNC(=O)c1ccccc1)NCC(=O)OCc1ccc(Cl)cc1 | 22400 (active)
17 | Cc1cc2nc(-c3ccc(Cl)cc3)c(Cc3cccc(F)c3)n2c(C)c1Br | 6020 (inactive)
18 | O=S1(=O)CC(N2CCC(Cc3ccccc3)CC2)CN1Cc1ccccc1 (stereo not given) | 6300 (inactive)
19 | CC1(C(=O)Nc2cccc3cccnc23)CCN1C(=O)CCC1CCCC1 (stereo not given) | 3540 (inactive)
20 | CC(C)C(=O)N1c2ccccc2NC2=C(C(=O)CCC2)C1c1ccc(N(C)C)cc1 (stereo not given) | 3590 (inactive)
21 | Cc1cc(S(=O)(=O)NCc2ccccn2)c(Cl)cc1Cl | 3790 (inactive)
22 | Cc1ccc2nc(-c3ccco3)c(Cc3cccc(Cl)c3)n2c1 | 4970 (inactive)

Row | SMILES | fluorescence intensity
23 | CSc1nnc(-c2ccncc2)n1CCCN1CCCC1=O | 16700 (active)
24 | COc1ccc(N2CCN(C(c3cc4ccc(C)cc4[nH]c3=O)c3nnnn3C3CCCC3)CC2)cc1 (stereo not given) | 24400 (active)
25 | CC(C)CC1C(=O)N(Cc2cn(Cc3ccco3)nn2)CCS(=O)(=O)N1Cc1ccc(-c2ccc(Cl)c(Cl)c2)cc1 (stereo not given) | 3840 (inactive)
26 | COc1ccc(N2CC(C)Cn3c2nc2c3c(=O)n(Cc3ccccc3F)c(=O)n2C)c(OC)c1 (stereo not given) | 5760 (inactive)
27 | CCOC(=O)C1(C)NC(c2ccco2)C2C(=O)N(c3ccccc3)C(=O)C21 (stereo not given) | 4000 (inactive)
28 | CC(=O)Nc1cncc(-c2ccccc2CO)n1 | 3670 (inactive)
29 | N#CC1=C(N)Oc2cc(O)ccc2C1C1CCCCC1 (stereo not given) | 4810 (inactive)
30 | CC(C)CCn1c(CN(C)Cc2ccccc2)nc2c1c(=O)n(C)c(=O)n2C | 21400 (active)
31 | N[C@@H](Cc1ccccc1)C(=O)N1CCOCC1 | 3920 (inactive)
32 | COc1ccc(OC)c(C(=O)c2coc3ccc(O)c(CN4CCOCC4)c23)c1 | 22400 (active)
33 | O=C1CCCN1CCCNc1ncnc2c1[nH]c1ccccc12 | 23000 (active)
34 | O=C(NCCCN1CCOCC1)c1cc(-c2cccc(O)c2)on1 | 2910 (inactive)
35 | Cc1noc(C)c1-c1ccc(C(=O)NCc2ccncc2)c2occc12 | 3470 (inactive)
36 | COc1ccccc1OCC(=O)O/N=C(\N)c1ccccn1 | 6210 (inactive)
37 | C=CCn1c(SCc2csc(C)n2)nc2scc(-c3ccc(C)o3)c2c1=O | 21100 (active)
38 | CCOC(=O)C1CCN(C(c2cc3cc(C)cc(C)c3[nH]c2=O)c2nnnn2C2CCCCC2)CC1 (stereo not given) | 11300 (inactive)
39 | CCOC(=O)C1Nc2ccc(C(F)(F)F)cc2C2C=CCC12 (stereo not given) | 2760 (inactive)
40 | CCOC(=O)c1c(C)c(C(=O)NCCc2ccc(S(N)(=O)=O)cc2)c(C)n1CC | 22600 (active)
41 | O=C(NNS(=O)(=O)c1c(F)cc(F)c(Cl)c1F)C12CC3CC(CC(C3)C1)C2 | 4000 (inactive)
42 | O=C(NCc1cccnc1)C12CC3CC(CC(C3)C1)C2 | 3100 (inactive)
43 | CC1CCN(Cc2nc(-c3ccc(Cl)cc3)no2)CC1 | 6270 (inactive)
44 | COC(=O)c1ccc(OC(=O)c2cnccn2)cc1 | 4650 (inactive)

Row | SMILES | fluorescence intensity
45 | N#Cc1c(N)nc2c(c1N)CC(C(F)(F)F)O2 (stereo not given) | 4380 (inactive)
46 | Cc1cccc(N2CCN(C(=O)/C=C/c3ccco3)CC2)c1C | 2640 (inactive)
47 | CC(C)C(C)NC(=O)COc1ncnc2ccccc12 (stereo not given) | 2080 (inactive)
48 | CN1CCN(C(=O)N2c3ccccc3CCc3ccccc32)CC1 | 4530 (inactive)
49 | O=C(Nc1ccccc1C(=O)N1CCCCCC1)c1ccccc1Cl | 6360 (inactive)
50 | COCCNC(=O)CSc1nc2c(n1-c1ccccc1)CCCC2 | 3860 (inactive)
51 | Clc1ccccc1Nc1nc(NCc2cccs2)nc2ccsc12 | 2970 (inactive)
52 | Cc1cccc(NC(=O)C2CCN(S(=O)(=O)c3cccc4cccnc34)CC2)c1 | 5170 (inactive)
53 | CCOC(=O)c1sc(N)c(C#N)c1COC(=O)C1=COCCO1 | 4150 (inactive)
54 | CC(Nc1nc(N2CCOCC2)nc2ccccc12)c1ccccc1 (stereo not given) | 4260 (inactive)
55 | CCn1c(O)c(N=NC(=O)c2cccc(S(=O)(=O)N3CCCCC3)c2)c2ccccc21 | 2120 (inactive)
56 | CC(NCCc1ccc(S(N)(=O)=O)cc1)C(=O)NCc1ccccc1 (stereo not given) | 3370 (inactive)
57 | CCOC(=O)c1cc2cc(OC)ccc2n1C1CCN(C)CC1 | 5150 (inactive)
58 | CCN(CC)C(=O)CSC1c2ccccc2C(=O)N1c1ccccc1 (stereo not given) | 23100 (active)
59 | O=C(Nc1cccc(Cc2ccccc2)c1)Nc1ccc2nc([C@@H]3O[C@H](CO)[C@@H](O)[C@H](O)[C@H]3O)[nH]c2c1 | 5830 (inactive)
60 | CC(C)Oc1ccc(CN2CCC2(C)C(=O)NCc2ccc(C(F)(F)F)cc2)cc1 (stereo not given) | 4110 (inactive)
61 | CCOn1c(SC(C)C)nc2ccccc2c1=O | 10100 (inactive)
62 | COc1ccc(CCC(C)N2CCc3ccccc3C2)cc1 (stereo not given) | 3950 (inactive)
63 | COC(=O)c1cc(OC)c(OC)cc1NC(=O)CSc1ccc(C)cc1 | 25800 (active)
64 | NS(=O)(=O)c1ccc(Nc2nc(-c3ccccc3)cs2)cc1 | 23200 (active)
65 | Cc1ccc(C(C)C)c(OCc2nnc(SCC(=O)Nc3nccs3)n2C)c1 | 17800 (active)
